Measured values reported in PubChem BioAssay AID1851 (National Center for Advancing Translational Sciences (NCATS), 2009).
About 5,700 (36%) of roughly 16,000 compounds were called active. About 24% were inconclusive and are not listed. Some of the results follow. Unmarked numbers belong to inactive results. The call rests on the fitted dose curve; in most records, active means well fitted curve in the direction sought with a large enough effect; inconclusive means small, poorly fitted or top-dose-only effect, or effect the other way; inactive means no such curve, though single readings can be large or run the other way.

target: Cytochrome P450 1A2 (Homo sapiens) (UniProt P05177); test: Cytochrome panel assay with activity outcomes; details: recombinant CYP, pro-luciferin dealkylation, luminescence, p450-cyp1a2; series mostly up to 57.1 µM; activity, negative = inhibition: at the top concentration
On the % scale 0 is the no-effect control and ±100 the full control effect.

Sequence of Cytochrome P450 1A2 (Homo sapiens) (P05177 whole entry, looked up): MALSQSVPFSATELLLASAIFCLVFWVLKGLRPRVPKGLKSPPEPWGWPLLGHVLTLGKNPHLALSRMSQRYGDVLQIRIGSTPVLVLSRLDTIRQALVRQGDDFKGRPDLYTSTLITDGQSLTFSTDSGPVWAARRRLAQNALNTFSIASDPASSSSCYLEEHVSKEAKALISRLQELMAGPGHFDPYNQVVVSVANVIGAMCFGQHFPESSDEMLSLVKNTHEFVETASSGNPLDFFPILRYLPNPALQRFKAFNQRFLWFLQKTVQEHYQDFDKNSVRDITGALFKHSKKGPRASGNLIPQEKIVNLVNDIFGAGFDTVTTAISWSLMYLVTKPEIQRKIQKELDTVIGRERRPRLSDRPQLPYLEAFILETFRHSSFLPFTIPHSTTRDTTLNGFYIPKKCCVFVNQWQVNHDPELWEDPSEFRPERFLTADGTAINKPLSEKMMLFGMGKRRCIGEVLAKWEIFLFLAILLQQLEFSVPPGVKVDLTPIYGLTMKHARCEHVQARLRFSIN

Structure (SMILES)	AC50	activity, negative = inhibition
Cc1cc(C(=O)CSc2nnc(-c3ccccc3)o2)c(C)n1CC1COc2ccccc2O1 (stereo not drawn)		-16.3%
CC(=O)Nc1nnc(CCN2CCCCC2)s1		25.3%
O=C(CSc1nc2ccccc2[nH]1)Nc1c(F)cccc1F	8910 nM (active)	
Cc1nc2ccccc2n1CC(=O)N/N=C\C=C\c1ccccc1	5010 nM (active)	
O=C(CCNS(=O)(=O)c1cccs1)N1CCc2ccccc2C1	15800 nM (active)	
c1ccc(SCc2nc3ccccc3[nH]2)cc1	11200 nM (active)	
Cc1cccc(/C(N)=N/OC(=O)CCCN2C(=O)c3ccccc3C2=O)c1	15800 nM (active)	
O=C(Nc1ccc2c(c1)Cc1ccccc1-2)[C@@H]1[C@H](C(=O)O)[C@]2(Cl)C(Cl)=C(Cl)[C@@]1(Cl)C2(Cl)Cl	3160 nM (active)	
Clc1cnccn1		-1.25% [at 25.6 µM]
COc1ccc2nc3oc(C(=O)NCc4cccs4)cc3cc2c1	2000 nM (active)	
N[C@@H](CSCc1ccc(I)cc1)C(=O)O		-12% [at 2.29 µM]
CC(=O)N1CCC[C@@]2(CCN(c3ccccc3)C2)C1		5.33%
CCOC(=O)N/N=C/c1ccccc1F	6310 nM (active)	
CC(=O)N1CCc2cc(Br)cc(S(=O)(=O)N3CCN(C(=O)c4ccco4)CC3)c21		0.342%
COc1ccc(S(N)(=O)=O)cc1C(=O)NCCCN1CCN(c2ccc(C)cc2)CC1		-4.28%
OC[C@@H]1O[C@@H](n2cnc3c(NC4CCCC4)ncnc32)[C@H](O)[C@H]1O		-4.01%
C=CCOc1ccccc1OC[C@H](O)CNC(C)C	5010 nM (active)	
O=C1Nc2ccccc2/C1=N/c1sc2c(c1C(=O)NCCc1ccccc1)CCCC2	2510 nM (active)	
CC(=O)NCCNc1ncncc1-c1ccccc1CN(C)C	25100 nM (active)	
NC(=O)c1ccc(-c2ncc(-c3ccccc3)o2)cc1	631 nM (active)	
Cc1ccc(S(=O)(=O)c2c(C)nn(C(C)(C)C)c2OC(=O)c2cccs2)cc1		-25.5%
COc1ccc(N2CCN(CCNC(=O)C3CCN(S(=O)(=O)c4cccs4)CC3)CC2)cc1		-8.48%
O=C(O)c1cscc1Cc1cccs1		-18.8% [at 11.4 µM]
O=C(O)COC(=O)Cc1ccccc1Nc1c(Cl)cccc1Cl		3.13% [at 25.6 µM]

Structure (SMILES)	AC50	activity, negative = inhibition
CN(Cc1cnc2nc(N)nc(N)c2n1)c1ccc(C(=O)N[C@@H](CCC(=O)O)C(=O)O)cc1		-17.7%
COC(=O)N1CCC2(CC1)CCN(c1ccncc1)CC2		0.475%
CN(C)c1ccc(-c2nc(NCc3cccnc3)c3ccccc3n2)cc1	1580 nM (active)	
O=C1CCCN1CC(CN1CCOCC1)Sc1nnnn1-c1ccccc1 (stereo not drawn)		-4.25%
COC(=O)[C@@H]1[C@@H]2C[C@H]3c4[nH]c5ccccc5c4CCN3C[C@@H]2CC[C@@H]1OS(=O)(=O)O		-10.3% [at 2.29 µM]
O=C(/C=C/c1cc2c(cc1Br)OCO2)NCc1ccc(Cl)cc1	1580 nM (active)	
N#Cc1cccc(-c2nc3cnc(N4CCNCC4)nc3n(C3CC3)c2=O)c1	5010 nM (active)	
CCOc1ccc(C(CC(=O)O)NC(=O)COc2ccccc2)cc1 (stereo not drawn)		5.86%
O[C@@H](c1cc([C@@]23C[C@H]4CC[C@@H]2C[C@H](C4)C3)nc2c(Cl)cc(Cl)cc12)[C@@H]1CCCCN1		-10.5% [at 2.29 µM]
CN1c2ccccc2C(C)(C)C12C=Nc1c(cc(N3CCOCC3)c3ccccc13)O2 (stereo not drawn)		-29.8%
CC1CCc2c(C(=O)Nc3nccs3)csc2C1 (stereo not drawn)	1000 nM (active)	
CNC(=O)c1sc(SC)cc1-c1ccc(Cl)cc1	355 nM (active)	
COc1ccc(OCCNS(=O)(=O)c2ccc3oc4ccccc4c3c2)cc1	2820 nM (active)	
CN(C)c1ncc2nc(-c3ccc(Cl)cc3)c(=O)n(Cc3cccs3)c2n1	1580 nM (active)	
O=C(O)CC/C=C\CC[C@H]1[C@@H](N2CCCCC2)[C@@H](O)C[C@@H]1OCc1ccc(-c2ccccc2)cc1		0.717%
Nc1ccc(S(=O)(=O)Nc2nccs2)cc1		-1.59% [at 25.6 µM]
O=C(OCC(=O)c1cccs1)c1cccc(C(=O)OCC(=O)c2cccs2)n1	15800 nM (active)	
CCOC(=O)COc1c(OC)cc(Cl)cc1C1Nc2ccccc2C(=O)N1c1ccc(F)cc1 (stereo not drawn)		-13.9%
COc1ccccc1-c1cc(NCc2cccnc2)ncn1	316 nM (active)	
Cc1cc(C)n2c(SCC(=O)N(C)C3CCS(=O)(=O)C3)nnc2n1 (stereo not drawn)		-4.17%
CC[C@@]1(O)C(=O)OCc2c1cc1n(c2=O)Cc2cc3c(CN(C)C)c(O)ccc3nc2-1		-17.9% [at 2.29 µM]
COc1c2c(nc3ccccc13)O[C@H]([C@@](C)(O)CO)C2	12600 nM (active)	
CO[C@@H]1/C=C\CC(=O)N[C@@H](C)C(=O)OC[C@@H](OC)[C@H](C)/C=C\CC(=O)OC[C@H]1C		-4.89% [at 11.4 µM]
COc1ccc(CNc2nc3nc4c(c(=O)n3[nH]2)CCC4)cc1		-14.6%
